Screens: PubChem, National Center for Advancing Translational Sciences (NCATS)
In the library only some 3% were active in any assay of this set; here they are far more common.
SNCA viab count = GF-AFC viability counterscreen for inhibitors of alpha-synuclein gene (SNCA) expression. HEK-293-SNCA-luc viability, GF-AFC fluorescence, 24 h. Potency, µM (highest dose often 57.1 µM), actives largely listed as cytotoxic. actives 0.12% (n = 150,000); further: nearly all actives have a fitted effect of over 30% in size
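HEK-293-SNCA-luc cells (1500/well) plated 24 h, then exposed 24 h to a dilution series; GF-AFC added 30 min at 37C, fluorescence 405/540 nm; normalised to medium-only and DMSO wells, Hill fit.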
KDM5B inh = Primary screen for KDM5B Histone Demethylases FDH-coupled qHTS | KDM5B demethylase, FDH-coupled NADH fluorescence (FDH is formaldehyde dehydrogenase) | actives 2.6% (n = 220,000) | Potency, µM (doses to about 57.7 µM), actives largely listed as inhibitors | Lysine-specific demethylase 5B (Homo sapiens), Q9UGL1; further: nearly all actives have a fitted effect of over 70% in size
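Inhibition is measured as reduced NADH fluorescence generation from FDH coupling to formaldehyde release. Truncated KDM5BΔAP at 200 nM final acts on H3K4me3 peptide (12.5 µM in substrate mix) in pH 7.5 HEPES buffer with Tween-20, 30 min, room temperature.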
SNCA expr inhib = Primary qHTS assay for inhibitors of alpha-synuclein gene (SNCA) expression | HEK-293 SNCA-luciferase knock-in, luminescence, 24 h | actives 0.17% (n = 140,000) | Potency, µM (doses to about 57.2 µM), hits mostly inhibitors; further: nearly all actives have a fitted effect of over 45% in size
IP6K1 inhibitor = Primary qHTS assay for small molecule inhibitors of Inositol hexaphosphate kinase 1 (IP6K1); Inositol hexakisphosphate kinase 1 (Homo sapiens), Q92551; IP6K1 kinase, ADP-Glo luminescence, 2 h; hits give low values; activity change, % (series mostly up to about 58 µM); actives 0.81% (n = 140,000); in the data active means activity change below about -25%
Target sequence (Q92551 whole entry, looked up): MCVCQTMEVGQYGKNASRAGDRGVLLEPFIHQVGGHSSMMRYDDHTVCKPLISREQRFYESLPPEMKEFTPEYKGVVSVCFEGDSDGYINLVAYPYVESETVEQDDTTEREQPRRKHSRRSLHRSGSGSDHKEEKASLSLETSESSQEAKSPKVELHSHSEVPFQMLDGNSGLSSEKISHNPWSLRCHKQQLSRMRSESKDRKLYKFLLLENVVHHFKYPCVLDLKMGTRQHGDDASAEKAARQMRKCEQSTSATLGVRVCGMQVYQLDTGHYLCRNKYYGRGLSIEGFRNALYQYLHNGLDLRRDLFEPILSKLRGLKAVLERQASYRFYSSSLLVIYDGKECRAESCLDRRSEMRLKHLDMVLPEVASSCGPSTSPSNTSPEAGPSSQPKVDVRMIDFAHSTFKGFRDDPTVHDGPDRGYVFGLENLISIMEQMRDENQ
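ADP-Glo luminescence measures ADP made by human IP6K1 during a 2 h RT reaction with ATP/IP6 (mix at 1.3 mM/130 uM); top library doses 57.5 and 19.1 uM final.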
IP6K1 inh cnf = Confirmatory qHTS assay for small molecule inhibitors of Inositol hexaphosphate kinase 1 (IP6K1). shares compounds with IP6K1 inhibitor. recombinant IP6K1 kinase, ADP-Glo luminescence, 2 h. Potency, µM (series often up to 49 µM), actives largely listed as inhibitors. actives 13% (n = 1,200). AID 1645852, 2021; further: nearly all actives have a fitted effect of over 65% in size
Numbers stand for hits; – = inactive; ? = inconclusive; · = not tested or not shown; ! = not confirmed by another sample; [ ] = remark or other dose. Unless noted, the call rests on the fitted dose curve; in most records, active means well fitted curve in the direction sought with a large enough effect; inconclusive means small, poorly fitted or top-dose-only effect, or another doubt; inactive means no such curve, though single readings can be large; an effect the other way counts as inactive or inconclusive.

SMILES	SNCA viab count	KDM5B inh	SNCA expr inhib	IP6K1 inhibitor	IP6K1 inh cnf
C[C@@H]1C[C@@H](O)[C@]2(O)O[C@@H]3C[C@@]4(C=O)C(CC[C@@H]5C4CC[C@]4(C)[C@@](O)(C6=CC(=O)OC6)CC[C@]54O)C[C@H]3OC2O1 (some centres undefined)	?	·	·	–	·
CCCCCn1cc(C(=O)Cc2ccccc2OC)c2ccccc21	–	·	·	–	·
Cc1nc(-c2ccc(N(C)C)cc2)cc([C@H]2CN3CC[C@H]2C[C@@H]3CNC(=O)C2CC2)n1	–	?	–	–	·
COP(=S)(OC)SCN1C(=O)c2ccccc2C1=O	–	·	–	-36.5	18.4µM
Cc1ccc(Cn2nc(C(=O)N[C@@H]3C(C)(C)[C@@H]4CC[C@@]3(C)C4)cc2-c2ccc(Cl)c(C)c2)cc1	–	·	·	–	·
CCCCOC(=O)N1C[C@H](C(=O)OCC)[C@H]2c3ccccc3N(CC3CC3)C(=O)[C@]21C	–	·	–	–	·
COc1cc2c(cc1OCc1ccccc1)N(C(=O)c1c[nH]c3ccccc13)CC21CCN(C)CC1	25.1µM	–	?	–	·
COCC(C(=O)OC1CC2CCC(C1)N2C)c1ccccc1 (centres undefined)	–	·	·	–	·
N#Cc1cccc(-c2ccc3n(c2=O)C[C@H]2C[C@@H]3CN(C(=O)Nc3ccccc3)C2)c1	–	35.5µM	–	–	·
CC1=CC2OC3CC(O)[C@](C)([C@@]2(C)C(O)C1=O)[C@]31CO1 (some centres undefined)	?	·	·	–	·
CN(C)[C@@H]1C(=O)C(C(N)=O)=C(O)[C@@]2(O)C(=O)C3=C(O)c4c(O)cccc4[C@@](C)(O)[C@H]3C[C@@H]12	–	·	–	-74.6	–
COc1ccc(-c2cc([C@H]3CN4CC[C@H]3C[C@@H]4CNC(=O)NC(C)C)nc(C)n2)cc1OC	–	31.6µM	–	–	·
COc1cc2c(cc1OC1CCCC1)NC(=O)C21CCN(c2cnccn2)CC1	–	?	?	-30.2	–
COc1cc2c(cc1OCC1CC1)NC(=O)C21CCN(C(=O)c2cccc(C#N)c2)CC1	–	–	–	-26.8	–
O=C(CCn1cccn1)N1C[C@H](c2cccc(F)c2F)[C@@H]2[C@H]1C1CCN2CC1	–	–	–	-32.7	–
OC(CNc1ccccc1)Cn1c2ccc(Br)cc2c2cc(Br)ccc21 (centres undefined)	–	·	·	–	·
CN1CCN(C(=O)Cc2c[nH]c3ncc(-c4cccc(OC(F)(F)F)c4)cc23)CC1	–	35.5µM	–	-53.1	?
CCOC(=O)[C@H]1CN(C(=O)OCC(C)(C)C)[C@]2(C)C(=O)N(CC3CC3)c3ccccc3[C@H]12	–	·	?	–	·
COc1ccc(CC(=O)N2CCN(Cc3ccccc3-c3ccc(C)c(Cl)c3)CC2)cc1	–[12.5 µM]	·	–	–	·
N#Cc1cn([C@@H]2O[C@H](CO)[C@H](O)[C@@H]2O)c2ncnc(N)c12	–	·	·	-27.2	10.3µM
CN(C)[C@@H]1C(=O)C(C(N)=O)=C(O)[C@@]2(O)C(=O)C3=C(O)c4c(O)ccc(Cl)c4[C@@](C)(O)C3C[C@@H]12 (some centres undefined)	–	·	·	–	·
COc1ccccc1-c1cc([C@H]2CN3CC[C@H]2C[C@@H]3CNC(=O)N2CCOCC2)n(C)n1	–	–	–	–	·
COc1ccc(-c2cc([C@H]3CN4CC[C@H]3C[C@@H]4CNC(=O)C3CC3)nc(C)n2)cc1OC	–	?	–	–	·
N#Cc1cccc(-c2ccc3n(c2=O)C[C@H]2C[C@@H]3CN(C(=O)c3ccc(F)cc3)C2)c1	–	31.6µM	–	–	·
Cc1nc(-c2ccc(N(C)C)cc2)cc([C@H]2CN3CC[C@H]2C[C@@H]3CNC(=O)N2CCOCC2)n1	–	28.2µM	–	–	·
SMILES	SNCA viab count	KDM5B inh	SNCA expr inhib	IP6K1 inhibitor	IP6K1 inh cnf
CN1CCN(C(=O)Cc2c[nH]c3ncc(-c4ccccc4Oc4ccccc4)cc23)CC1	–	39.8µM	–	-27.7	–
COc1ccc(-c2cc([C@H]3CN4CC[C@H]3C[C@@H]4CNC(=O)C3CCC3)nc(C)n2)cc1OC	–	31.6µM	–	–	·
CCN1CCN(C(=O)Cc2ccc(Nc3ncc(F)c(Nc4ccc(C(=O)Nc5ccccc5Cl)cc4)n3)cc2)CC1	23.8µM!	·	–	-32.9	?
Cc1cc(SCc2sc(-c3ccc(C(F)(F)F)c(F)c3)nc2C)ccc1OCC(=O)O	–	·	–	-29.9	?
COc1ccc(-c2cc([C@H]3CN4CC[C@H]3C[C@@H]4CNC(=O)N3CCOCC3)nc(C)n2)cc1OC	–	22.4µM	–	–	·
C[C@H]1CCC[C@H](O)CCC/C=C/c2cc(O)cc(O)c2C(=O)O1	–	·	·	–	·
O=C(Cc1cccc(Cl)c1)N1CCN(Cc2ccccc2-c2cccnc2)CC1	–[12.5 µM]	·	–	–	·
CCC(CC)c1cc([C@H]2CN3CC[C@H]2C[C@@H]3CNC(=O)COc2ccccc2)nc(-c2ccncc2)n1	?	25.1µM	?	–	·
CCOc1ccc(CN(CCc2ccc3c(c2)OCO3)Cc2cccc(OC)c2)cc1	–	?	–	-31.2	–
CC(=O)c1ccc(NC(=O)NC[C@H]2C[C@@H]3CCN2C[C@@H]3c2cc(-c3ccco3)nc(C)n2)cc1	–	–	–	–	·
Cc1nc(-c2ccccc2Br)cc([C@H]2CN3CC[C@H]2C[C@@H]3CNC(=O)Nc2ccccc2)n1	–	?	–	–	·
Cc1ncsc1CCC(=O)N1C[C@@H](c2ccccc2)[C@@H]2[C@H]1C1CCN2CC1	–	–	?	–	·
COCC(=O)NC[C@H]1C[C@@H]2CCN1C[C@@H]2c1cc(-c2ccccc2OC)nc(C)n1	–	35.5µM	–	–	·
Cc1nc(-c2ccco2)cc([C@H]2CN3CC[C@H]2C[C@@H]3CNC(=O)C2CC2)n1	–	35.5µM	–	–	·
Cc1nc(-c2ccc(N(C)C)cc2)cc([C@H]2CN3CC[C@H]2C[C@@H]3CNC(=O)C(C)(C)C)n1	?	31.6µM	?	–	·
CCNC(=O)NC[C@H]1C[C@@H]2CCN1C[C@@H]2c1cc(-c2ccc(OC)c(OC)c2)nn1C	–	–	?	–	·
CC1=CC2/C=C(\C)CCCC(O)/C=C/C(=O)OC23C(=O)NC(CC(C)C)C3C1C (centres undefined)	–	·	·	–	·
COc1cc2c(cc1OCc1ccccc1)NC(=O)C21CCN(c2cnccn2)CC1	–	31.6µM	–	-28.9	?
O=C(Nc1ccc(Br)cc1)c1cc(Br)cc(Br)c1O	–	·	–	-39.7	23.1µM
c1cncc(OC[C@@H]2CCN2)c1	–	·	·	–	·
COc1cc2c(cc1OCc1ccccc1)N(C(=O)c1cccc3[nH]ccc13)CC21CCN(C)CC1	–	?	–	–	·
O=C(Cc1ccc(F)cc1)N1CCN(Cc2ccccc2-c2cccnc2)CC1	–[12.5 µM]	·	–	–	·
Fc1cc(F)c2c(c1)[C@H]1C=CC[C@H]1C(c1cccnc1)N2 (some centres undefined)	–	·	·	–	·
O=C(Nc1ccc(Br)cc1C(=O)c1ccccc1)c1ccccc1	–	–	–	–	·
